About 83,000 compounds went through this panel and 20% of them were active in at least one assay; those are over-represented in the sample as a whole.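 The test compound was applied at a single concentration to cells in 96-well plates for 48 hours, and percent growth was recorded.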 Unmarked numbers belong to inactive results. Activity calls are given as the source filed them. The calls were made as follows: active = growth percent below 10; inactive = the rest.
test system: SNB-19 CNS; assay: NCI-60 one-dose screen, 48 h (100 = growth as untreated, 0 = no growth, -100 = all killed); conditions: 10 µM unless noted

Compound	growth [%]
CC(C)(C)OC(=O)NC(CSCc1ccccc1)C(=O)ON1C(=O)CCC1=O (stereo unspecified)	106
Nc1cccc(Cl)c1N	116
C/C(=C\c1ccc(OCC(=O)O)c(Cl)c1Cl)[N+](=O)[O-]	115
CCOC(=O)C1=C(C)NC(C)=C(C(=O)OCC)C1(C)C	98.1
N#C/C(=C1C=C/C(=N/O)C(Cl)=C/1)c1ccc(Cl)cc1	93.6
CCC(C)/C(=C\C#N)NCCCN/C(=C/C#N)C(C)CC (stereo unspecified)	109
O=C(CSC1CCc2ccccc21)N/N=C/c1ccccc1O (stereo unspecified)	60.5
CC1(c2ccc(Cl)cc2)OC(=O)CC(=O)O1	97
O=C1C(Cl)=C(Nc2ccccn2)C(=O)c2ccccc21	93.2
CCCCCCCCCCCCCCCCNC(=O)OC(C)C	95.5
Cc1ccc2nc(Cl)cc(=O)n2c1	105
CC1CCC(C)N(C)C1 (stereo unspecified)	98.6
CCc1cnc(=S)n(-c2ccccc2)c1	107
CC(=O)Nc1nc(N)nc(NC(C)=O)c1N=O	111
COc1cc(C2CC(c3ccc4c(c3)OCO4)=NN2C(C)=O)cc(OC)c1OC (stereo unspecified)	47.6
O=C(c1ccccc1)C1OC1c1ccc([N+](=O)[O-])cc1 (stereo unspecified)	95.3
COc1ccc2c(c1)C(c1cc(OC)c3c(c1)OCO3)C1=C(COC1=O)N2 (stereo unspecified)	35.2
CC(=O)Nc1scc[n+]1Cc1ccccc1	110
C=C1CCC2C3(C)COC(c4ccccc4)OC3CCC2(C)C1/C=C/C1=CCOC1=O (stereo unspecified)	71.8

Compound	growth [%]
CCN(CC)CCOc1ccc(Cl)c(C)c1	101
O=C(Oc1ccccc1[N+](=O)[O-])C1CCCN1C(=O)OCc1ccccc1 (stereo unspecified)	103
CC(=O)Nc1ccc(S(=O)(=O)n2ccc(-c3ccc4c(c3)CCC(C)(C)O4)n2)cc1	73.3
CC(C)(C)OC(=O)NCCc1ccc(N=C=S)cc1	84.7
COc1cc(C2CC(c3ccc4c(c3)OCO4)=NN2C=O)cc(OC)c1OC (stereo unspecified)	42.8
O=C1CCCCC1(c1ccccc1)c1ccccc1	100
Nc1nc(=O)c2ccccc2s1	104
CN1C=CN(Cc2ccc(-c3ccccn3)nc2)[CH-]1.CN1C=CN(Cc2ccc(-c3ccccn3)nc2)[CH-]1.[Au+3]	62.6
COC(OC)c1ccccc1	121
C=C[C@@H]1C[C@H](O)Cc2cc(F)ccc2N1	104
CN(C)c1ncnc2c1ccn2C1OC(CO)C(O)C1O (stereo unspecified)	73.8
NC1=NN(O)C2=CC([N+](=O)[O-])C=CC2=N1 (stereo unspecified)	119
O=C([O][Sn]([O]C(=O)c1ccccn1)([c]1ccccc1)[c]1ccccc1)c1ccccn1	105
C=C(C)[C@@H]1C[C@H](O)Cc2cc(F)ccc2N1	104
CNC(=S)NNC(=O)C1CC1	106
COc1ccc(CNCCCN2C(=O)c3ccc4c5c(ccc(c35)C2=O)C(=O)N(CCCNCCCCNCCCN)C4=O)c(OC)c1OC	28
Cc1ccc(S(=O)(=O)C2=C3C(=C(c4ccccc4)c4ccccc43)CN(S(=O)(=O)c3ccc(C)cc3)C2)cc1	82.1
COc1cc2c(c(OC)c1OC)-c1ccc(N)c(=O)cc1[C@@H](NC(C)=O)CC2	34.2

test system: U251 CNS; assay: as above; conditions: 10 µM unless noted

Compound	growth
CC(C)(C)OC(=O)NC(CSCc1ccccc1)C(=O)ON1C(=O)CCC1=O (stereo unspecified)	105%
Nc1cccc(Cl)c1N	110%
C/C(=C\c1ccc(OCC(=O)O)c(Cl)c1Cl)[N+](=O)[O-]	96.4%
CCOC(=O)C1=C(C)NC(C)=C(C(=O)OCC)C1(C)C	107%
N#C/C(=C1C=C/C(=N/O)C(Cl)=C/1)c1ccc(Cl)cc1	46.4%
CCC(C)/C(=C\C#N)NCCCN/C(=C/C#N)C(C)CC (stereo unspecified)	104%
Cn1ncc2c(Sc3ccc(Cl)cc3)ncnc21	81.9%
O=C(CSC1CCc2ccccc21)N/N=C/c1ccccc1O (stereo unspecified)	48.7%
CC1(c2ccc(Cl)cc2)OC(=O)CC(=O)O1	102%
O=C1C(Cl)=C(Nc2ccccn2)C(=O)c2ccccc21	42.2%
CCCCCCCCCCCCCCCCNC(=O)OC(C)C	14.1%
Cc1ccc2nc(Cl)cc(=O)n2c1	119%
CC1CCC(C)N(C)C1 (stereo unspecified)	107%
CCc1cnc(=S)n(-c2ccccc2)c1	117%
CC(=O)Nc1nc(N)nc(NC(C)=O)c1N=O	116%
COc1cc(C2CC(c3ccc4c(c3)OCO4)=NN2C(C)=O)cc(OC)c1OC (stereo unspecified)	28.2%
O=C(c1ccccc1)C1OC1c1ccc([N+](=O)[O-])cc1 (stereo unspecified)	64.8%
COc1ccc2c(c1)C(c1cc(OC)c3c(c1)OCO3)C1=C(COC1=O)N2 (stereo unspecified)	20.3%
CC(=O)Nc1scc[n+]1Cc1ccccc1	106%
C=C1CCC2C3(C)COC(c4ccccc4)OC3CCC2(C)C1/C=C/C1=CCOC1=O (stereo unspecified)	40.1%

Compound	growth
CCN(CC)CCOc1ccc(Cl)c(C)c1	107%
O=C(Oc1ccccc1[N+](=O)[O-])C1CCCN1C(=O)OCc1ccccc1 (stereo unspecified)	96.8%
CC(=O)Nc1ccc(S(=O)(=O)n2ccc(-c3ccc4c(c3)CCC(C)(C)O4)n2)cc1	66%
CC(C)(C)OC(=O)NCCc1ccc(N=C=S)cc1	75.4%
COc1cc(C2CC(c3ccc4c(c3)OCO4)=NN2C=O)cc(OC)c1OC (stereo unspecified)	32%
O=C1CCCCC1(c1ccccc1)c1ccccc1	108%
Nc1nc(=O)c2ccccc2s1	111%
CN1C=CN(Cc2ccc(-c3ccccn3)nc2)[CH-]1.CN1C=CN(Cc2ccc(-c3ccccn3)nc2)[CH-]1.[Au+3]	38.6%
COC(OC)c1ccccc1	99.3%
C=C[C@@H]1C[C@H](O)Cc2cc(F)ccc2N1	93.3%
CN(C)c1ncnc2c1ccn2C1OC(CO)C(O)C1O (stereo unspecified)	97%
NC1=NN(O)C2=CC([N+](=O)[O-])C=CC2=N1 (stereo unspecified)	109%
O=C([O][Sn]([O]C(=O)c1ccccn1)([c]1ccccc1)[c]1ccccc1)c1ccccn1	86.3%
C=C(C)[C@@H]1C[C@H](O)Cc2cc(F)ccc2N1	92.7%
CNC(=S)NNC(=O)C1CC1	109%
CCOC(=O)C1CCNC(=O)C1=O (stereo unspecified)	111%
COc1ccc(CNCCCN2C(=O)c3ccc4c5c(ccc(c35)C2=O)C(=O)N(CCCNCCCCNCCCN)C4=O)c(OC)c1OC	-6.34% (active)
Cc1ccc(S(=O)(=O)C2=C3C(=C(c4ccccc4)c4ccccc43)CN(S(=O)(=O)c3ccc(C)cc3)C2)cc1	38.4%
COc1cc2c(c(OC)c1OC)-c1ccc(N)c(=O)cc1[C@@H](NC(C)=O)CC2	18%

— PubChem BioAssay (NCI)
